Laboratory results from PubChem BioAssay (NCI).
About 83,000 compounds went through this panel and 20% of them were active in at least one assay; those are over-represented in the sample as a whole.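 A percent growth of 40 corresponds to 60% growth inhibition; 0 means no net growth; -100 means all cells died. Active threshold: below 10.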 Values without a mark were called inactive. The source made the active and inactive calls.

Columns and labels:
Assay in all cases: NCI-60 one-dose screen, 48 h (100 = growth as untreated, 0 = no growth, -100 = all killed)
Details in all cases: 10 µM unless noted
HT29 colon = system: HT29 colon
SNB-19 CNS = system: SNB-19 CNS
U251 CNS = system: U251 CNS
PC-3 prostate = system: PC-3 prostate
SK-MEL-5 melanoma = system: SK-MEL-5 melanoma
UACC-62 melanoma = system: UACC-62 melanoma
SK-MEL-28 melanoma = system: SK-MEL-28 melanoma
LOX IMVI melanoma = system: LOX IMVI melanoma
SK-MEL-2 melanoma = system: SK-MEL-2 melanoma

Row | SMILES | growth (HT29 colon) | growth (SNB-19 CNS) | growth (U251 CNS) | growth (PC-3 prostate) | growth (SK-MEL-5 melanoma) | growth (UACC-62 melanoma) | growth (SK-MEL-28 melanoma) | growth (LOX IMVI melanoma) | growth (SK-MEL-2 melanoma)
1 | COC(=O)C(C)NS(=O)(=O)/N=C1\NC(=O)NC1=C(Cl)Cl (centres undefined) | 115% | 100% | 106% | 92.9% | 99.1% | 91.9% | 99.4% |  | 
2 | COc1cc2nc(-c3ccc(Cl)cc3)cc(OCCCNCC3CCCO3)c2cc1OC (centres undefined) | 16.1% | 82.5% | 61.4% | 52.2% | 50.1% |  | 8.95% (active) | -47.8% (active) | 124%
3 | OC1CCN(CCCOc2c3ccccc3nc3c2oc2ccccc23)CC1 | 3.65% (active) | 0.345% (active) | 4.21% (active) | -1.48% (active) | -69.1% (active) |  | -2.42% (active) | -63.3% (active) | -62.4% (active)
4 | C=C1CC[C@H]2[C@@](C)(CCC3OC(c4ccc(OCc5cn(C6CC(OC(C)=O)C(OC(C)=O)C(COC(C)=O)O6)nn5)cc4)OC[C@]32C)[C@@H]1/C=C/C1=CCOC1=O (some centres undefined) | 84.1% | 88.3% |  | 62% | 0.123% (active) | 70.5% | 100% |  | 100%
5 | COc1ccc2[nH]cc(-c3cc(N)n4nc(-c5c[nH]c6ccc(OC)cc56)cc4n3)c2c1 | -56.1% (active) | 78.6% | -87.6% (active) | 5.09% (active) | 3.11% (active) | -53.4% (active) | -69.4% (active) |  | 72.5%
6 | CS(=O)(=O)Nc1ccc(-c2nn(-c3ccc(S(C)(=O)=O)cc3)cc2/C=C/C(=O)c2ccc(NC(=O)CO[N+](=O)[O-])cc2)cc1 | 104% | 100% | 101% | 98.2% | 100% | 100% |  | 93.2% | 97.3%
7 | O=c1[nH]c2ccc(Cl)cc2cc1CSc1ccccc1Nc1nccc(-c2ccc(Cl)cc2)n1 | 109% | 95% | 79.7% | 69% | 95.1% | 75.9% | 106% | 98.4% | 
8 | C=CCn1c(SCC(=O)c2ccc(Br)cc2)nnc1-c1c[nH]c2ccccc12 | 104% | 100% | 99.9% | 78.3% | 95.9% | 83.1% | 96.1% |  | 
9 | CCOC(=O)c1c(Nc2ccccc2)nn2c(N)c(C#N)c(-c3ccc(Cl)cc3)nc12 | 73.1% | 89.8% | 44.6% | 40.9% | 94.8% | 70% | 78.5% | 49.3% | 87%
10 | COC(=O)C1CN(S(=O)(=O)/N=C2\NC(=O)NC2=C(Cl)Cl)C1 | 111% | 100% | 105% | 99.3% | 100% | 95.7% | 112% |  | 108%
11 | N#Cc1nc(-c2ccccc2)oc1S(=O)(=O)N1CCN(CCc2ccccn2)CC1 | -5.82% (active) | 97.7% | 88% | 86% | 97.6% |  | 43.6% | -79.2% (active) | 108%
12 | COc1ccc(NC2=CC(=O)C(C)=C(C)C2=O)cc1 | 109% | 99.2% | 92% | 71.5% |  | 95.4% |  |  | 81.8%
13 | COc1cc(-c2ccc3ncnc(NC(C)c4ccccc4)c3c2)cnc1OC (centres undefined) | 65% | 48.7% | 63.4% | 29.5% | 74.4% | 63.4% | 60.9% |  | 47.3%
14 | O=C1[C@H]2Cc3c([nH]c4ccccc34)[C@@H](c3ccc(Br)cc3)N2C(=O)CN1C1CCN(Cc2ccccc2)CC1 | -30.9% (active) | 47.8% | 32.3% | 17% |  | 84% | 70.3% |  | 28.8%
15 | O=C(CCCN1C(=O)/C(=C/c2ccccc2F)SC1=S)N1CCOCC1 | 99.2% | 101% | 86.1% | 105% | 97.1% | 81.5% | 89.7% | -63.6% (active) | 115%
16 | N#Cc1c(-c2ccc(F)cc2)nc2c(C#N)c(Nc3ccccc3)nn2c1N | 102% | 96.3% | 104% | 96.7% | 99.2% | 99.8% | 102% | 99.8% | 105%

Row | SMILES | growth (HT29 colon) | growth (SNB-19 CNS) | growth (U251 CNS) | growth (PC-3 prostate) | growth (SK-MEL-5 melanoma) | growth (UACC-62 melanoma) | growth (SK-MEL-28 melanoma) | growth (LOX IMVI melanoma) | growth (SK-MEL-2 melanoma)
17 | OC1CCN(CCCOc2c3ccc(Cl)cc3nc3c2oc2ccccc23)CC1 | -44.3% (active) | 6.3% (active) |  | -4.93% (active) | -97.8% (active) | -69.7% (active) | -78.6% (active) |  | -86.3% (active)
18 | CN(C)CCCOc1c2ccc(Cl)cc2nc2c1oc1ccccc12 | -45.5% (active) | 5.62% (active) | 4.05% (active) | 5.27% (active) | -97.9% (active) | -73.8% (active) | -76.4% (active) |  | -87.6% (active)
19 | Cc1c(NC(=O)CSc2nc3sc4c(c3c(=O)n2-c2ccc(Cl)cc2)CCCC4)c(=O)n(-c2ccccc2)n1C | 101% | 79.7% | 104% | 94.4% | 87.2% | 83.1% | 89.2% | 89.5% | 110%
20 | C/C(=N/NC(N)=S)c1ccc(Nc2nc(SCC(C)C)nc(-c3ccc(F)cc3)c2C#N)cc1 | 15% | 15.4% | -39.6% (active) | -14.5% (active) | 37.3% | -18.4% (active) | -9.66% (active) |  | 
21 | C#Cc1nc(C2=C(C)C(O)CC2)cs1 (centres undefined) | 118% | 104% | 104% | 97.7% | 101% | 94.2% | 105% |  | 117%
22 | Cc1cc(C(NC(=O)CCCCCNc2cccc3c2C(=O)N(C2CCC(=O)NC2=O)C3=O)c2cccnc2)c(O)c2ncccc12 (centres undefined) | 20.5% | 21.7% | 30.7% | 6.73% (active) | -58.7% (active) | 18.5% | 25.2% |  | -16.9% (active)
23 | CCN1C(=S)N(CC)C2C1N=C(SC)N2/N=C/C=C/c1ccccc1[N+](=O)[O-] (centres undefined) | 93.5% | 103% |  | 85% | 96.2% | 85.1% | 105% | 116% | 123%
24 | CCC/C=C/C=C/C(=O)N[C@@H](Cc1cc(F)cc(F)c1)C(=O)N[C@@H]1C(=O)N2CCC[C@H]2C(=O)N2CCCC[C@H]2C(=O)N[C@@H](C)C(=O)N2C[C@H](C)C[C@H]2C(=O)O[C@H]1C | 9.05% (active) | 25.8% | 26.8% | 14.5% | 10.5% | 13.6% | 29% |  | -12.9% (active)
25 | COc1ccc(COc2ccc(/C=C3/C(=O)Nc4cc(Cl)ccc43)cc2)cc1 | 107% | 100% | 96.8% | 86.1% | 96.7% | 88.6% | 98.7% |  | 114%
26 | CC(C)Sc1nc(Nc2ccc(S(N)(=O)=O)cc2)c(C#N)c(-c2ccc(F)cc2)n1 |  |  |  | 40.9% | 54.3% |  | 78% |  | 92.5%
27 | O=[N+]([O-])c1ccc(O)c2ncccc12 | 20% | 23.8% | 17.2% | 31.3% | 15.3% | 10.5% | 29.1% | 25.2% | 78.3%
28 | CCOC(=O)c1c(Nc2ccccc2)nn2c(-c3ccco3)c(C#N)cnc12 | 100% | 78.3% | 109% | 86.4% | 91.3% | 91% | 90.6% | 81.4% | 
29 | N#Cc1nc(-c2ccccc2)oc1S(N)(=O)=O | 43.8% | 95.3% | 92.6% | 81.4% | 76.2% | 66.6% | 69.5% | 10.5% | 84.9%
30 | CC(=O)Nc1cc(F)cc(-c2ccc3[nH]cc(-c4ccccc4)c3n2)c1 | -49.6% (active) | 12.9% | -2.16% (active) | 20% | 49% | -1.28% (active) | -67.5% (active) | -62.4% (active) | -17.5% (active)
31 | N#Cc1nc(-c2ccccc2)oc1N1CCC(CO)C1 (centres undefined) | 107% | 93.3% | 105% | 107% | 106% | 89.4% | 103% | 88.2% | 127%
